Positions count from the first letter of the chain named. The full ranking holds about 24,000 sequences; the median of “enrichment r” is about 0.99, and the highest 2% start at about 3.7. The list comes from a sample in which the highest values are over-represented; it also holds similar and randomly drawn sequences.
T1: UNK ZnF1-3 (human, UniProt Q9C0B0 31-174)
T1 sequence: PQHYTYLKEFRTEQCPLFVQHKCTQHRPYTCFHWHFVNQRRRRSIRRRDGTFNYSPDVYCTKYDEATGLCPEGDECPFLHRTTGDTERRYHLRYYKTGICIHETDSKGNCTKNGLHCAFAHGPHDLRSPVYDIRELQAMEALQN

B1: chrX:147030410:147030411:+_ENSG00000102081_ENST00000218200|hu_mus|FALSE|FALSE (ssRNA)
RNA: GGGAGUUCUACAGUCCGACGAUCACUUCAUGCCCUGUGCCAUCUUGCCUACUAUUUGUCUUUGGCCUAACAAAGUUUUCUAAAAUGGAGUAAGAAUUACGGAAAUGGUAGAGGAAAUAUAACUUCGGAAUUAUGUAGCUUAUUCAACAGAGGAUUGAGCAUCA
B2: 105048333_105048453_1516_3pUTR_ENSG00000148798_ENST00000369849|human|control|control (ssRNA)
RNA: GGGAGUUCUACAGUCCGACGAUCAGCAUUAACUUUUUCAAAGCAAUGGAAUUAUAUUUUUUGGCUUGAAAUGGUGGUUUCUUCUAUAUUUGAUUUCUCGGUUUUCUUAGUAGAUAUUACUGUCUCCUCUAAUAUUUCUUCAAACAACAGAGGAUUGAGCAUCA
B3: chr12:86641468:86641469:-_ENSMUSG00000034290_ENSMUST00000040992|mus_mus|FALSE|FALSE (ssRNA)
RNA: GGGAGUUCUACAGUCCGACGAUCGCAAUAUUAAGAGAGAUAGCCAACCUUUUUUUUGGGGGGGGGGUUUGGUUAAAUGAAACAAUAUUAAUUUAGCUGUGUGUAGUACAGAGGAUAUGGUACUUAUCAAAGGAGCUGCUGUGGCAACAGAGGAUUGAGCAUCA
B4: chr8:13147844:13147845:+_ENSMUSG00000031446_ENSMUST00000016680|mus_hu|FALSE|FALSE (ssRNA)
RNA: GGGAGUUCUACAGUCCGACGAUCUACAAUAUUAACAAUCUCUAGACACAACGAACUUAUAAGAAAAAAAAAAUAGAAAUCUGUUUGGUCUUUCUUAGACCACAUAUCAUGGAACUCAUAAAUGAAAAUUUUCAAAGAUAGAAACAACAGAGGAUUGAGCAUCA
B5: chr4:125586161:125586162:-_ENSG00000151458_ENST00000504087|hu_hu|motif|central (ssRNA)
RNA: GGGAGUUCUACAGUCCGACGAUCUUGUGUAGUGGCAACAGCUGAUUUAUAAAAUUUAAAGAUUUUAAUUUCAAAAAUAUCGGUUAAGGAGUUUUAUAUUUGGAGGACAAUUUUUACUUUUUAAUGGAGCAGAAGCCAUUUUCACAACAGAGGAUUGAGCAUCA
B6: chr4:125586161:125586162:-_ENSG00000151458_ENST00000504087|hu_hu|FALSE|FALSE (ssRNA)
RNA: B5 RNA with G81U, G82A
B7: 24223610_24223730_1957_3pUTR_ENSG00000173960_ENST00000309033|human|control|control (ssRNA)
RNA: GGGAGUUCUACAGUCCGACGAUCUUUUGAAAGAAAAUAAAAUGGAAAGGGAAUAGGCUUUUUAGAAAGAUAAUUUUCUUUUAUUACAUUUUUAUAAAGUGUAGAAAUGUGAGUAGGCAGAUUAAUCUUGAUACUAUACUGAGCCAACAGAGGAUUGAGCAUCA
B8: chr1:60041781:60041782:+_ENSMUSG00000041040_ENSMUST00000036540|mus_hu|mus_mus_mus_hu_False|1_38 (ssRNA)
RNA: GGGAGUUCUACAGUCCGACGAUCAAGUUUACAAUAGUAAAGUAAAUGCAGUAGUGGCAAAUUUUCUUUUAUUUUCCUUCACAAAAGAAAAUCUUUAGAUCUCAGUUCUAGUCUUGGACAUAGUGAAAGCUAUAAAUGCCACUGCAACAGAGGAUUGAGCAUCA
B9: chr4:17841332:17841333:+_ENSG00000109805_ENST00000514176|hu_hu|FALSE|FALSE (ssRNA)
RNA: GGGAGUUCUACAGUCCGACGAUCCUUUUGUAUAGACUCGAAUUUCUGGCGAGCACGGACUUGUUAAGAUCUCAUUGCAAAUUUUCAUAGCCAAAUUGUCAUGUACUGUUAAGGCCUGAUAAUCUUGGGAAGUCUUGGCCUGAGCAACAGAGGAUUGAGCAUCA
B10: chr17:56552419:56552420:-_ENSMUSG00000013236_ENSMUST00000086828|mus_mus|mus_mus_mus_hu_False|28_78 (ssRNA)
RNA: GGGAGUUCUACAGUCCGACGAUCAAAAAAUACACUAUUUAAAAAAAAUGAAAUGUCAGAAAAAGAAGUUACACUGAGAGUUUUAAAAGAAAGCUGGAUUCUGGUCCUUGCCAAAAGUCCCCAGGCUGCAGAGCGGGGAGGAGCCAACAGAGGAUUGAGCAUCA
B11: chr17:56552419:56552420:-_ENSMUSG00000013236_ENSMUST00000086828|mus_mus|mus_mus_mus_hu_False|28_48 (ssRNA)
RNA: GGGAGUUCUACAGUCCGACGAUCAAAAAAUACACUAUUUAAAAAAAAUGAAAUGUCACGGGAUACAGUUACACUGAGAGUUUUAAAAAAAAAUAAGAUUCUGGUCCUUGCCAAAAGUCCCCAGGCUGCAGAGCGGGGAGGAGCCAACAGAGGAUUGAGCAUCA
B12: chr17:56552419:56552420:-_ENSMUSG00000013236_ENSMUST00000086828|mus_mus|mus_mus_mus_hu_False|28_98 (ssRNA)
RNA: B11 RNA with U38A, U39A, A88G, A92G, U93C, A94U, A95G
B13: chr17:56552419:56552420:-_ENSMUSG00000013236_ENSMUST00000086828|mus_mus|mus_mus_mus_hu_False|28_58 (ssRNA)
RNA: B11 RNA with G77C, G79C, U81A, A88G, A92G, U93C, A94U, A95G
B14: chr7:149068622:149068623:-_ENSMUSG00000025139_ENSMUST00000001950|mus_hu|mus_mus_mus_hu_False|78_88 (ssRNA)
RNA: GGGAGUUCUACAGUCCGACGAUCGUGAGGCCUCUGAGUGUGGCUUGUGCUCUGCAGUGUCUGCAGUUUGUUAAUAUCACGGAACAUACCAUCUAGAACGUUCCAGUCCCGCCUGACACCUUCAUUCCCAAUGGAGAAGAAAUCCAACAGAGGAUUGAGCAUCA
B15: chr5:135101456:135101457:-_ENSMUSG00000040731_ENSMUST00000036125|mus_mus|motif|central (ssRNA)
RNA: GGGAGUUCUACAGUCCGACGAUCACCCAAGAGUGCACCGUCAUAAGUCAGAGCCUCCUUCAGGGAAUCCACCUCAUCAAAUUCGGCAUAGCAGAACCCUUUAAAUUUGUCUGUGUCUUUGUCUCUGACUAGCCGCACACUCCGCAACAGAGGAUUGAGCAUCA
B16: chrX:130830059:130830060:+_ENSMUSG00000033578_ENSMUST00000037687|mus_mus|FALSE|FALSE (ssRNA)
RNA: GGGAGUUCUACAGUCCGACGAUCGGGCCAUGAUAGUUAUGGUUCGUGGGGAUGCCAUGGGGUCACCAAGGCAGGUCCCAACUAAUCCCUCUGCUUUGCGCAGCCCGGCUGUCAAGGCGCAGGCAGUUAGCACAGGGAGAGCUACAACAGAGGAUUGAGCAUCA
B17: chr1:163117127:163117128:-_ENSG00000143248_ENST00000313961|hu_mus|FALSE|FALSE (ssRNA)
RNA: GGGAGUUCUACAGUCCGACGAUCUGCUACAAAGGAUGUAACUCAACUCACAGGGCAACUUUUGGAAGCCUGACCAGAUGACUACUUGAUUAGCUCCUUAUAAAAUUCAGAGCGCACAAAGCGGGGCAGAGAAUCCUUCUCCAUCAACAGAGGAUUGAGCAUCA
B18: 139258410_139258530_201_CDS_ENSG00000114115_ENST00000232219|human|control|control (ssRNA)
RNA: GGGAGUUCUACAGUCCGACGAUCGCGGGACGGCUGGAGACUGCCGGGACAGCGGCUGCCGGUGCUACGCGGGUGGUGGGCGGCCCGGAAAUGAGCGCCCUCCGGGGACAGGGGGCUCUGCGGGGCGGCGACAGCUGGAUUCCCCAACAGAGGAUUGAGCAUCA
B19: chr2:65539780:65539781:-_ENSG00000198369_ENST00000356388|hu_hu|motif|central (ssRNA)
RNA: GGGAGUUCUACAGUCCGACGAUCUUUGCAAAACAACAAGCAAAAUUUCUUACUUCACUAGUAUCCUAUUCUAAUAUUGCGGAAUUUUUAGAAGUGGUGGCAACACAAUUUAAAAAAUGUUCUACUUUAGGGGUAAUGGGGAGGCAACAGAGGAUUGAGCAUCA
B20: chr17:56552419:56552420:-_ENSMUSG00000013236_ENSMUST00000086828|mus_mus|motif|central (ssRNA)
RNA: GGGAGUUCUACAGUCCGACGAUCUUUGUUUUUUUCUUAAAAAAAAAAAAGAAAAAAAGAAAAAGAAAAAAAAUAUACACGGUUAAAAAAAAAUAAGAAAAAAAAUGUUGCCAAAAGGCAGGCAGGGGAGUGCGGAAGCAGAGGCAACAGAGGAUUGAGCAUCA
B21: chr17:56552419:56552420:-_ENSMUSG00000013236_ENSMUST00000086828|mus_mus|mus_mus_mus_hu_False|18_28 (ssRNA)
RNA: GGGAGUUCUACAGUCCGACGAUCAAAAAAUACACUAUUUAAAAAAAAUGAAAUGUCACGGGAUACAGUUACACUGAGAGUUUUAAAAGAAAGCUGGAUUCUGGUCCUUGCCAAAAGGCAGGCAGGGGCAGAGCGGGGAGGAGCCAACAGAGGAUUGAGCAUCA
B22: chr17:56552419:56552420:-_ENSMUSG00000013236_ENSMUST00000086828|mus_mus|FALSE|FALSE (ssRNA)
RNA: B20 RNA with G80U, G81A

Each binder was assayed against T1, UNK ZnF1-3 (assay: nsRBNS (natural sequence RNA bind-n-seq); RBNS binding buffer (assumed for nsRBNS): 25 mM Tris pH 7.5, 150 mM KCl, 3 mM MgCl2, 0.01% Triton X-100, 500 ug/ml BSA, 20 U/ml SUPERase-In, 4 C; UNK is unkempt and MSI1 is Musashi-1; names of the RNAs are library labels; protein concentration not given here; high values mean tight binding).

Binder	binding signal [enrichment R]
B1	1.78
B2	4.33
B3	3.28
B4	3.59
B5	4.45
B6	4.35
B7	3.4
B8	0.52
B9	0.957
B10	3.64
B11	6.32
B12	6.54
B13	4.14
B14	0.733
B15	0.437
B16	0.967
B17	1.14
B18	1.1
B19	3.44
B20	15.8
B21	3.67
B22	19.2

— paper PMC12136788
